This is a sample that favours compounds with a hit; in the whole collection about 5.7% have one here.
DAX1 inh-1: NR0B1 (DAX1) inhibition; 340,000 compounds, 0.99% hits; HEK293 Gal4-DAX1 luciferase reporter, luminescence; P51843; AID 504766; inhibition, % at 6.75 µM;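 active = inhibition above the mean over all tested compounds plus 3 SD, cut at about 4.2% in these data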;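 note: 0% = DAX1-transfected cells with DMSO and 100% = empty-vector control cells with DMSO; inhibition shows as a rise in luminescence from relieved DAX1 repression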
AHR act: human AHR activation; AHR-responsive luciferase reporter cells, luminescence; activation, % at 5 µM; 320,000 compounds, 2.5% hits; AID 2796; P35869; in the data active = activation above about 47%;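 note: 0% = vehicle wells and 100% = reference agonist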
ssDAF-12 act: activates DAF-12 receptor from parasite S. stercoralis. HEK293 ssDAF-12/GRIP1 lit1-tk-luc reporter, luminescence; % of 3 µM dafachronic acid response. AID 652126. 370,000 compounds, 1% hits. activation, % at 6.8 µM;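 active = activation above the mean over all tested compounds plus 3 SD, cut at about 0.9% in these data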;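 note: 0% = DMSO-only wells and 100% = 3 µM delta7-dafachronic acid wells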
DAX1 inh-2: blocks DAX1 repression of SF-1 activated StAR promoter | 370,000 compounds, 1.1% hits | HEK293T StAR-luciferase reporter, SF-1/DAX-1 repression relief | inhibition, % at 6.8 µM;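 active = inhibition above the mean over all tested compounds plus 3 SD, cut at about 3.6% in these data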;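 note: 0% = DAX-1 cells with DMSO and 100% = cells lacking DAX-1 with DMSO; higher inhibition means more luminescence from relief of DAX-1 repression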
hcDAF12 agonist: activates DAF-12 receptor from parasite H. contortus; HEK293 hcDAF-12 lit1-tk-luc reporter, luminescence; 0% DMSO, 100% Δ7-dafachronic acid; activation, % at 6.8 µM; AID 652067; 370,000 compounds, 1.4% hits;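 active = activation above the mean of all tested compounds plus 3 SD, cut at about 5.5% in these data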;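 note: 100% = response to 3 µM Δ7-dafachronic acid high control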
hgDAF-12 ag: hgDAF-12 agonism, primary luciferase screen. HEK293 GAL4-hgDAF12 UAS-luciferase reporter, agonist luminescence; normalized to butyrate control. activation, % at 6.8 µM. 370,000 compounds, 1.8% hits;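 active = activation above a cutoff set at the mean of all screened compounds plus 3 SD, cut at about 10% in these data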;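 note: 0% = DMSO wells and 100% = sodium butyrate wells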
LXR ag: LXR-beta agonism as hcDAF-12 counter-screen | 3,400 tested, under 10 active | shares compounds with hcDAF12 agonist | AID 743027 | activation, % at 6.8 µM | HEK293 Gal4-LXR tk-luc reporter, luminescence, 24 h; normalized: DMSO 0%, positive control 100%;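 active = mean percent activation of the reporter above a cutoff set as the average over tested compounds plus their standard deviation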
Target sequence (P55055 whole entry, looked up, the tested form may be a part): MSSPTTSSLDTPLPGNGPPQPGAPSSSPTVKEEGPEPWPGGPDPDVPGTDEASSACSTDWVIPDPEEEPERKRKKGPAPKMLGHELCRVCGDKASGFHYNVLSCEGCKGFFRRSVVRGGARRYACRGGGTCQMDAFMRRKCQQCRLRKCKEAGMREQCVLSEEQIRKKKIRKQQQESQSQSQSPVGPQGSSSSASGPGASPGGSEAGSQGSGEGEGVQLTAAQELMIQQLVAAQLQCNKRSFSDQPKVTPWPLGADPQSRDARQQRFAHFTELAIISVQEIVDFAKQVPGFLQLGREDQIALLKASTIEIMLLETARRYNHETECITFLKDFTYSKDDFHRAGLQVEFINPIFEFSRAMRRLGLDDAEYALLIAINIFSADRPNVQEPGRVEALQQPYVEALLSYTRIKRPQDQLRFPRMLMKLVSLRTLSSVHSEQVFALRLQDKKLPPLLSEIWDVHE
hcDAF12 conf: confirmation of H. contortus DAF-12 agonists; HEK293 hcDAF-12 lit1-tk-luc reporter, luminescence; % of Δ7-dafachronic acid response; activation, % at 6.8 µM; AID 743032; 3,400 compounds, 61% hits; shares compounds with hcDAF12 agonist;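 active = mean activation across triplicate tests above the threshold derived from the earlier primary screen, cut at about 5.5% in these data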;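 note: 0% = DMSO only wells and 100% = 3 µM Δ7-dafachronic acid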
* = called active by the depositor; nt = not tested or not shown.

SMILES | DAX1 inh-1 | AHR act | ssDAF-12 act | DAX1 inh-2 | hcDAF12 agonist | hgDAF-12 ag | LXR ag | hcDAF12 conf
Nc1c2c(nc3cccc(Cl)c13)N(c1ccccc1)CC2 | 0.9 | 25.9 | 1.1* | 0.3 | 7.2* | 0.1 | 0.2 | 7.4*
COCCN1CC(=O)N2C(c3cccc(C)c3)c3[nH]c4ccccc4c3C[C@H]2C1=O (stereo not given in full) | -0.5 | 9.9 | 0.6 | -0.1 | 9.6* | -1.0 | -0.1 | 2.8
CC1(C)Oc2ccc(NC(=O)C3COc4ccccc4O3)cc2O1 (stereo not given) | -0.4 | 41.2 | 1.9* | 4.4* | 8.9* | 12.5* | 1.1 | 7.6*
CN(C)CCCNc1c2c(nc3ccccc13)CCC2 | -0.2 | 4.6 | -0.8 | 1.0 | 7.0* | 1.5 | 0.0 | 5.0
COc1cc([N+](=O)[O-])ccc1NC(=O)CC(C)C | -1.6 | 0.0 | -1.3 | -0.4 | -1.4 | 0.2 | nt | nt
Cc1ccc(OC/C(=N\O)C(C)(C)C)c([N+](=O)[O-])c1 | 0.6 | 3.3 | -0.6 | 0.5 | 0.7 | 2.2 | nt | nt
O=C1CCOc2cc(OCc3ccccc3)ccc21 | 1.2 | -4.9 | 0.2 | 2.5 | 9.2* | 12.5* | 1.6 | 6.2*
COc1ccc(-c2nc3c4ccccc4ccn3c2Cc2ccccc2)cc1OC | nt | nt | 2.8* | -1.1 | 11.3* | 8.4 | 0.3 | 9.9*
O=C1c2cccc(OCC(=O)N3N=C(c4cccs4)CC3c3ccc(F)cc3)c2CCN1Cc1cccnc1 (stereo not given) | -1.0 | 9.2 | -2.0 | -0.8 | -1.3 | -7.6 | nt | nt
COc1cccc(N2CCN(c3nc(C)cc(=O)[nH]3)CC2)c1 | 0.9 | -0.1 | 0.0 | 0.0 | -0.1 | -1.9 | nt | nt
Cc1c(N(C)C)nc2ccccc2c1N | 1.0 | 21.7 | -0.8 | 0.0 | 0.3 | 0.7 | nt | nt
CC(C)CN(C(=O)c1cc(Cl)nc2ccccc12)C1CCS(=O)(=O)C1 (stereo not given) | 1.1 | nt | -0.8 | -0.2 | 1.2 | 2.1 | nt | nt
CCC(C)Sc1cccc(-c2nc3cc(C)ccn3c2NCc2ccccc2)c1 (stereo not given) | 1.4 | 29.3 | -0.6 | -0.7 | -1.2 | 5.9 | nt | nt
COc1cccc(C(=O)Nc2nnc(SCC(=O)NC3CC3)s2)c1 | 0.3 | 22.3 | -1.0 | 0.3 | 0.9 | 0.1 | nt | nt
COc1ccc(Cl)cc1C1=NOC2(CCC2)C(=O)N1Cc1ccc(NC(C)=O)cc1 | nt | nt | -1.0 | -1.5 | 9.4* | 1.7 | -0.3 | 0.0
Fc1cccc(Cl)c1/C=C/c1cnc2ccccc2n1 | 1.8 | 66.5* | 2.0* | 3.0 | 20.4* | 15.9* | 1.7 | 21.9*
CCOC(=O)c1ccc(-c2ccc(/C=N/NC(=O)Cc3nnc(N)s3)o2)cc1 | 0.7 | 8.8 | -0.3 | 3.7* | 8.8* | 7.4 | 0.4 | 4.3
Cn1c(NC(=O)/C=C/c2ccccc2)cc(=O)n(C)c1=O | 4.8* | 77.6* | 1.3* | 1.3 | 10.5* | 2.5 | 0.5 | 6.3*
Cc1cccc(/C(N)=N/OC(=O)c2ccc(Cl)cc2Cl)c1 | 0.9 | 42.0 | -1.0 | 1.3 | 1.6 | 4.3 | nt | nt
COc1ccc(-c2cn3ccccc3n2)cc1OC | 2.3 | 61.1* | 3.1* | 1.6 | 12.6* | 10.8* | 0.6 | 12.9*
O=C(CCc1ccccc1)N1CCN(S(=O)(=O)c2cccs2)CC1 | 0.3 | 0.3 | -1.0 | 3.0 | -1.0 | 2.8 | nt | nt
C/C(N)=C(/C#N)C(=O)CSc1nnnn1-c1ccc(C)cc1 | 0.1 | 18.6 | -0.4 | -0.1 | 7.0* | 5.4 | 0.1 | 5.3
Cc1ccc(NC(=O)C2Oc3ccccc3OC2C)cc1 (stereo not given) | 0.3 | 50.7* | 0.4 | 0.0 | 9.1* | 2.1 | -0.1 | 6.9*
Cc1onc(-c2c(Cl)cccc2Cl)c1NC(=O)N1CCSCC1 | 4.2* | -1.3 | 1.8* | 3.5 | 8.0* | 10.6* | -0.2 | 0.3
COc1ccc(NC(=O)Nc2nc3ccccc3s2)cc1 | 2.3 | 34.5 | 0.5 | 2.2 | 7.1* | 11.2* | 0.7 | 1.8
Cc1cc(NC(=O)COC(=O)c2oc3c(Cl)cccc3c2C)no1 | 3.0 | 14.6 | 0.4 | 0.4 | 6.8* | 1.5 | -0.2 | 2.9
